# Source: PubChem BioAssay (Tox21)
# Where “and” joins values, the source holds several entries; their conditions need not be identical. Identical values can stand only once. Records with an inconclusive call do not appear. A call without a number means that no potency is given here. Some structures have more than one record in an assay (separate samples or runs), and their calls can disagree. Calls of active or inactive are those of the source. The call rests on the fitted dose curve; in most records, active means well fitted cell-killing curve with a large enough effect in the repeat runs; inconclusive means weak or mixed curves, or effect the other way; inactive means flat fitted curve, though single readings scatter.
# Test: Caspase-3/7 induction in HepG2 cells by small molecules, qHTS cell viability counter screen (AID 1346981); further: nearly all actives have a fitted effect of over 30% in size
# Conditions: CellTiter-Fluor fluorescence, 17 h; series mostly up to 92.4 µM; activity change, negative = cytotoxicity: at the top concentration
# From the text: U.S. Tox21 Program National Center for Advancing Translational Sciences [NCATS] NIH Chemical Genomics Center [NCGC] U.S. Environmental Protection Agency [EPA] National Institutes of Environmental Health Sciences [NIEHS] National Toxicology Program [NTP] U.S. Food and Drug Administration [FDA] Tox21 Assay Overview: Apoptosis is a process of programmed cell death and plays a central role in the development of multicellular organisms. It is a highly regulated process and induces cell death by activating caspases, which are the members of cysteine aspartic acid-specific protease (caspase) family. Caspases involved in apoptosis are classified by their mechanism of action as initiator caspases (caspase-2, -8, -9 and -10) and executioner caspases (caspase-3, -6, and -7). Inhibition of apoptosis results in number of cancers, autoimmune diseases, inflammatory diseases and viral infection. To identify small molecule compounds that induce apoptosis, a homogeneous, luminescent Caspase-Glo 3/7 assay was used. Wild type HepG2 cells were used to screen Tox21 libraries for identifying caspase-3/7 activity inducers. Also cytotoxicity of the compounds was tested in parallel by measuring the cell viability using CellTiter-Fluor assay system in the same wells.
# Tox21 Assay Protocol Summary: HepG2 cells were dispensed at 2,000 per well in 5uL of culture medium into white solid bottom 1536-well plates (Corning Life Sciences, Corning, NY) using a Multidrop Combi (Thermo Scientific, Waltham, MA) dispenser. The assay plates were incubated at 37 C and 5% CO2 for 5hr, and then 23nL of compounds dissolved in DMSO and positive control were transferred using a Pintool station ([…], San Diego, CA). The assay plates were incubated at 37C and 5% CO2 for 17hr. For cytotoxicity read, after 16hr incubation at 37C, 1uL CellTiter-Fluor reagent (Promega Corporation, Madison, WI) was added to each well of the assay plates using Flying Reagent Dispenser (FRD, Aurora Discovery, San Diego, CA). After 1hr incubation at 37C and 5% CO2, the fluorescence signal was quantified using a ViewLux plate reader (PerkinElmer, Shelton, CT).
# Potency means the concentration at half of the fitted maximal effect.
Compound,Potency,"activity change, negative = cytotoxicity"
CCCCOCCOP(=O)(OCCOCCCC)OCCOCCCC,inactive,–
O=C(NC(=O)c1c(F)cccc1F)Nc1ccc(Cl)cc1,–,-0.05% (inactive)
Oc1ccc(-c2ccccc2)cc1,inactive,–
Cc1cccc(N)c1N,–,-13.8% (inactive)
CCOc1cc(C=O)ccc1O,inactive,–
C=CCc1ccc(OC)cc1,inactive,–
O=C(CCl)c1ccccc1,inactive,–
Nc1c(Cl)cc([N+](=O)[O-])cc1Cl,inactive,–
CCC(C)c1cc([N+](=O)[O-])cc([N+](=O)[O-])c1O (stereo not given),inactive and 17.2 µM (active),–
NCc1cccnc1,inactive,–
O=c1oc2ccccc2c(O)c1C(CC(O)c1ccc(-c2ccc(Br)cc2)cc1)c1ccccc1 (stereo not given),inactive,–
Nc1ccc(Cl)cc1N,7.92 µM (active),–
C=C(C)C(=O)OCC1CO1 (stereo not given),inactive,–
CCCCCCCCC(=O)NCc1ccc(O)c(OC)c1,inactive,–
CCCCCCOC(=O)c1ccccc1C(=O)OCCCCCC,inactive,–
Cc1cc(C)cc(C)c1,inactive,–
CCc1cccc(CC)c1N(COC)C(=O)CCl,–,-2.39% (inactive)
OCC(O)CO,inactive,–
Cc1ccc(N)c(N)c1,inactive,–
CCOC(=S)S,inactive,–

Compound,Potency,"activity change, negative = cytotoxicity"
c1ccc(NNc2ccccc2)cc1,inactive,–
CC(C)(c1cc(Cl)c(O)c(Cl)c1)c1cc(Cl)c(O)c(Cl)c1,inactive,–
O=[N+]([O-])c1ccc(O)c([N+](=O)[O-])c1,54.7 µM (active) and 61.1 µM (active),–
c1ccc(-c2cccc(-c3ccccc3)c2)cc1,–,8.17% (inactive)
Nc1cccnc1,inactive,–
Oc1c(Cl)c(Cl)c(Cl)c(Cl)c1Cl,–,3.22% [at 42.5 µM] (inactive)
CCCCCc1cc(O)cc(O)c1,48.6 µM (active),–
ClC1C(Cl)C(Cl)C(Cl)C(Cl)C1Cl (stereo not given),inactive,–
CCCCC(CC)COC(=O)Cl (stereo not given),inactive,–
CC(C)C(=O)OCC(C)(C)C(OC(=O)C(C)C)C(C)C (stereo not given),inactive,–
Oc1cc(Cl)ccc1Cl,inactive,–
N#Cc1cc(Br)c(O)c(Br)c1,–,-11.6% (inactive)
O=[N+]([O-])c1cccc2ccccc12,inactive,–
N[C@@H](Cc1ccc(N(CCCl)CCCl)cc1)C(=O)O,26.2 µM (active),–
Nc1ccncc1,inactive,–
CCCCN(CC)c1c([N+](=O)[O-])cc(C(F)(F)F)cc1[N+](=O)[O-],inactive,–
COC(=O)c1sccc1S(=O)(=O)NC(=O)Nc1nc(C)nc(OC)n1,inactive,–
CCCCN(CCCC)N=O,inactive,–
O=P(Oc1ccccc1)(Oc1ccccc1)Oc1ccccc1,inactive,–
O=S(=O)(Oc1ccc(Cl)cc1)c1ccc(Cl)cc1,–,5.26% (inactive)
